This is a sample that favours compounds with a hit; in the whole collection about 8.3% have one here.
SW480 rereplic – A quantitative high throughput screen for small molecules that induce DNA re-replication in SW480 colon adenocarcinoma cells | SW480 DNA re-replication, Hoechst DNA content imaging, 48 h | AID 624297, 2012 | hit rate 1.8% among 340,000 | Potency, µM (top dose mostly 46.1 µM), for the others: at the top dose re-replication activation, hits mostly activators; further: potency means the concentration at half of the fitted maximal effect; % of control where 0% means no effect; nearly all actives have a fitted effect of over 55% in size
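Per well, 250 cells were exposed to pinned compound for 48 hr. Nuclear DNA was visualised with Hoechst (40 min, 37 C) and total object intensity recorded by fluorescence scanning.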
Gal4-VP16 FLuc – VP16 counterscreen qHTS for inhibitors of ROR gamma transcriptional activity; Drosophila S2 Gal4-VP16 UAS-luciferase, luminescence, 20 h; Potency, µM (series often up to 53.6 µM), inactives show top-dose activity, negative = inhibition, hits mostly inhibitors; hit rate 3.5% among 310,000;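 further: Gal4-VP16 expression switched on by copper sulfate through the metallothionein promoter; potency means the concentration at half of the fitted maximal effect; on the % scale 0 is the no-effect control and ±100 the full control effect; nearly all actives have a fitted effect of over 50% in size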
Giardia kill – Small Molecules that selectively kill Giardia lamblia: qHTS; Giardia lamblia trophozoite viability; activity change, % at 7.66 µM, hits read low; hit rate 0.15% among 340,000; AID 540267, 2011; in the data active means activity change below about -80%; inconclusive means between about -30% and that limit;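 further: parasites exposed to compound for two days anaerobically before the ATP read; on the % scale 0 is the no-effect control and ±100 the full control effect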
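Luminescent ATP signal served as the viability read-out, measured 15-30 min after adding ATP detection reagent to trophozoites that had been incubated with compounds for 48 hrs at 37 deg C anaerobically at 100 cells/well.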
RORg inh – qHTS for inhibitors of ROR gamma transcriptional activity; Nuclear receptor ROR-gamma (Mus musculus), P51450; Drosophila S2 Gal4-RORgamma UAS-luciferase reporter, 20 h; Potency, µM (titrated, usually from 53.6 µM), for the others: at the top dose activity change, negative = inhibition, usual class: inhibitors; hit rate 5.4% among 310,000; AID 2551, 2010; further: potency means the concentration at half of the fitted maximal effect; on the % scale 0 is the no-effect control and ±100 the full control effect; nearly all actives have a fitted effect of over 60% in size
Target sequence (P51450 whole entry, looked up, the tested form may be a part): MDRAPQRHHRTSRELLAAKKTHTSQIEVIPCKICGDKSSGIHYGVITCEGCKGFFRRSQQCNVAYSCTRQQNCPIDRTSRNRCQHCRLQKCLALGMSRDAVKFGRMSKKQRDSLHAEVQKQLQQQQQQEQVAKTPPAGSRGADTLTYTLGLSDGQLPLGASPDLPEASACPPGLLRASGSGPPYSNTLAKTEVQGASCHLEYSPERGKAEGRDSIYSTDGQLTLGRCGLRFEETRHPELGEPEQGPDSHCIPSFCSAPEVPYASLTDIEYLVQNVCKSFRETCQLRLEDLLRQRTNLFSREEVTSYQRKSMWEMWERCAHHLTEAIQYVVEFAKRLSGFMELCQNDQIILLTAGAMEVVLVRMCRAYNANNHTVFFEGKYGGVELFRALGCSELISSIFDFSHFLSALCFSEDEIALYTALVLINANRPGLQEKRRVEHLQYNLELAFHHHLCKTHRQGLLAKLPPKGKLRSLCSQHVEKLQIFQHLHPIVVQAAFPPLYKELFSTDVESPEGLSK
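A Gal4/UAS one-hybrid system in insect cells: metallothionein-promoter Gal4–ROR gamma fusion plus Photinus luciferase reporter. Copper sulfate 700 uM final, 20 hr ambient incubation, luminescent detection after 10 min with reagent.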
MCF10A rerep – A quantitative high throughput screen for small molecules that induce DNA re-replication in MCF 10a normal breast cells; MCF 10A DNA re-replication, Hoechst nuclear intensity, 48 h; Potency, µM (titrated, usually from 46.1 µM), for inactives: at the top dose activity, positive = re-replication, actives largely listed as activators; hit rate 2.9% among 350,000; AID 624296, 2012; further: potency means the concentration at half of the fitted maximal effect; % of control where 0% means no effect; nearly all actives have a fitted effect of over 50% in size
BCR signal inh – qHTS Assay to Find Inhibitors of Chronic Active B-Cell Receptor Signaling; ABC-DLBCL IkBa-CBG/CBR reporter, luminescence ratio, 4 h; Potency, µM (top dose mostly 46.1 µM), for the others: top-dose activity change, negative = inhibition, hits mostly inhibitors; hit rate 0.05% among 340,000; AID 493014, 2011; active means well fitted inhibition curve with a large enough effect in the signal ratio, with a control signal flat, not every such curve was filed as active; inconclusive means small, poorly fitted or top-dose-only effect, or effect the other way, or a change in a side signal; the % refers to the signal ratio;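 further: potency means the concentration at half of the fitted maximal effect; plate controls were basal doxycycline-induced cells for no effect and cells given 10 µM MG132 for full effect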
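Doxycycline induced both beetle luciferases in TMD8 lymphoma cells; IKK-driven degradation limits the IkappaBalpha-fused green signal, while red luminescence normalises for cell number and nonspecific effects. Compounds tested up to 46 uM, 4 hrs.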
Active calls of the source: *; ? = inconclusive; · = no result shown; [ ] = another dose, or the depositor's remark. Unless noted, the call rests on the fitted dose curve; in most records, active means well fitted curve in the direction sought with a large enough effect; inconclusive means small, poorly fitted or top-dose-only effect, or another doubt; inactive means no such curve, though single readings can be large; an effect the other way counts as inactive or inconclusive.

SMILES | SW480 rereplic | Gal4-VP16 FLuc | Giardia kill | RORg inh | MCF10A rerep | BCR signal inh
CCOc1ccc(NC(=O)c2ccc(F)c(S(=O)(=O)N(Cc3ccc(C(=O)OC)cc3)Cc3ccc(OC)c(OC)c3)c2)cc1 | · | · | · | · | · | 6%
Cc1cc(N/N=C/c2cccc(Br)c2)nc2ccccc12 | -17% | ? | 31 | 11µM* | 2% | ?
Cc1c(C(=O)Nc2ccc(F)cc2)nnn1-c1cccc(C(F)(F)F)c1 | 0% | 16µM* | -5 | ? | 9% | ?
COc1cc(S(=O)(=O)N2CCN(Cc3ccccc3)CC2)ccc1Br | ? | 23% | -13 | -21% | 10µM* | ?
CCCCCC(=O)NC(=S)NC1C2CC3CC(C2)CC1C3 (centres undefined) | -71% | 7.9µM* | 17 | 2.2µM* | ? | 11%
Cc1cc(/C=C2\C(=N)N3N=C(S(C)(=O)=O)SC3=NC2=O)c(C)n1Cc1ccccc1 | ? | 11% | -3 | 23% | 21µM* | 3%
Cc1sc(Cc2nc(O)cs2)nc1-c1ccccc1 | 0% | -27% | 13 | 11µM* | 0% | -3%
Cn1nc(-c2ccc3c(c2)OCCO3)c2ccccc2c1=O | -18% | ? | -6 | -1% | 7% | 0%
COc1ccc(/C=C/C(=O)N(C)C2CCS(=O)(=O)C2)cc1 (centres undefined) | ? | · | -12 | · | -1% | -5%
Cc1ccc(S(=O)(=O)N2C[C@@H]3[C@H]4CC[C@H](C4)[C@@H]3[C@@H](C)[C@@H]2c2ccn(Cc3ccccc3)c2)cc1 | -25% | · | -27 | · | 14% | ?
Fc1cccc(Cl)c1C1Nc2cccc3cccc(c23)N1 | 8% | · | -13 | · | 14% | -23%
CCOC(=O)C1(Nc2nccs2)Sc2ccccc2NC1=O (centres undefined) | 15µM* | -5% | -6 | 0% | 13µM* | ?
COc1ccc([C@H]2CC(=O)C=C(c3ccc(NC(C)=O)cc3)C2)cc1OC | -10% | · | -26 | · | 19% | ?
CCOc1ccc(-c2cc(C(=O)N3CCN(c4ccccn4)CC3)c3ccccc3n2)cc1 | ? | -23% | ? | 1% | ? | 20%
CN(C)c1cccc(NC(=O)c2ccco2)c1 | 3% | -1% | -7 | 11% | 21% | 1%
S=c1[nH]nc(COc2ccccc2)n1/N=C/c1ccc(Br)s1 | -6% | ? | -7 | 2.5µM* | ? | 0%
Clc1ccccc1-c1nc(Nc2ccncc2)c2ccccc2n1 | · | -10% | · | 11µM* | · | ·
Cc1ccc(S(=O)(=O)CCC(=O)OCC(=O)N2c3ccccc3NC(=O)C2(C)C)cc1 | 0% | · | 0 | · | 1% | -16%
CN(CC(=O)Nc1ccc(F)cc1)C(=O)Cn1cnc2ccc(Cl)cc2c1=O | -7% | · | 0 | · | -2% | -4%
CN1CCc2nc3sc(C(=O)C45CC6CC(CC(C6)C4)C5)c(N)c3cc2C1 | 21µM* | -9% | -7 | 20% | 9.2µM* | -2%
CCOC(=O)c1ccc(N/C=C\C(=O)c2cccc(OC)c2)cc1 | 7% | -15% | -11 | -12% | ? | ?
COc1ccc2[nH]c(CN3CCN(CC=C(C)C)C(CCO)C3)c(C)c2c1 (centres undefined) | -10% | -8% | -11 | -11% | 16µM* | 0%
COc1cc(C2NC(=S)NC(c3ccccc3)=C2C(C)=O)cc(Cl)c1OCC(=O)O (centres undefined) | -4% | -5% | -1 | -2% | -21% | 0%
CCOC(=O)N1CCN(Cc2nnc(-c3ccccc3C)o2)CC1 | -6% | -29% | -12 | 26% | 0% | -7%
CCOC(=O)C1CCN(C(=O)c2cccs2)CC1 | 4% | -6% | -27 | 5% | -4% | ?
SMILES | SW480 rereplic | Gal4-VP16 FLuc | Giardia kill | RORg inh | MCF10A rerep | BCR signal inh
Cc1ccccc1NC(=S)N(CCN(C)C)C(C)c1ccccn1 (centres undefined) | 4% | 5% | 8 | ? | 15% | -1%
O=C(CN1CCCc2ccccc21)N/N=C/c1ccccc1O | ? | 0.32µM* | 7 | 0.25µM* | 8% | ?
CCN1CCc2c(sc(NC(=O)COc3ccccc3)c2C(=O)OC)C1 | 1% | -6% | 7 | -18% | 2% | 3%
CCOc1ccc(-c2nc(N)ncc2Oc2cccc(OC)c2)c(O)c1 | -2%[9.22 µM] | -5% | -9 | 38% | 30% | ?
CCC(C)(C)C1CCC2(CC1)NC(=S)N(c1ccccc1)N2 (centres undefined) | -2% | ? | 9 | ? | ? | 9%
CN(C(=O)CCl)C1CCCc2ccccc21 (centres undefined) | 2.3µM* | -10% | 12 | ? | ? | ?
CCOC(=O)C1=C(C)Nc2sc(C(=O)c3ccc(OC)cc3)c(N)c2C1c1ccc(C(=O)OC)cc1 (centres undefined) | 13µM* | -11% | 10 | 7% | 12µM* | -1%
Cc1csc(NC(=O)C2CCN(S(=O)(=O)c3cccs3)CC2)n1 | -10% | -6% | -2 | ? | 3% | 10%
C=C1C(=O)C=C[C@]2(C)C[C@@H]3OC(=O)[C@](C)(O)[C@H]3C[C@@H]12 | ? | ? | 6 | ? | 6.5µM* | ?
Cc1cc(C(=O)NC2CCCc3c2cnn3-c2ccccc2F)nc(C)n1 (centres undefined) | -5% | -9% | -1 | -1% | 8% | -1%
CN(C)c1ccc(/C=N/N(CCC(=O)NC(C)(C)C)C2=NS(=O)(=O)c3ccccc32)cc1 | 18µM* | -5% | 5 | 25% | 18µM* | 3%
Cc1ccc(-c2c[nH]c(=S)n2-c2ccccc2F)cc1 | -4% | 5µM* | 12 | 1.6µM* | -2% | -21%
O=S(=O)(Nc1ccc2c(c1)OCO2)c1ccc(F)c(F)c1 | -9% | · | 9 | · | 6% | 3%
CCOC(=O)CN1NC2(CCCCC2)NC1=S | -13%[9.22 µM] | ? | -15 | 16µM* | 0% | 8%
O=C1/C(=C\c2cccs2)CCC/C1=C/c1cccs1 | 11% | 1% | · | 4% | 4% | ·
COc1ccc(/C=C/C(=O)N(CCC(N)=O)c2ccccc2)cc1S(=O)(=O)N1CCOCC1 | 4.6µM* | · | 7 | · | -1% | -6%
N#CC1=C(N)Oc2cc(O)ccc2C1c1cccnc1 (centres undefined) | -13% | -2% | 3 | 1% | -17% | 5%
COCCCNC(=O)CN(c1cccc(Cl)c1)S(C)(=O)=O | -3% | 1% | 5 | 2% | 0% | -1%

High-throughput results deposited in PubChem BioAssay by National Center for Advancing Translational Sciences (NCATS).
